The results in this text go back to PubChem BioAssay.

A number with no mark means an inactive call. Cut-off read from the data, not from the text of the source, unless noted: active = inhibition above about 31%; inactive = the rest.

The first experiment in a line: yeast transport mutant growth inhibition pilot in 384-well plates, post-Golgi transport modulator project (AID 636). Conditions: absorbance 615 nm, about 18 h, hits give high values.
Usually inhibition stands for the drop in the measured response relative to a control, in per cent. In the case of `O=C1c2ccccc2C(=O)N1Cc1nc2ccccc2c(=O)n1CCN1CCOCC1`, the inhibition is -1.18%.

For `Nc1c(C(=O)NCCc2ccccc2)nnn1Cc1ccccc1`, the inhibition was -8.55%.

For `CC1/C(=N/O)C(CN(C)C)C2CC1C2(C)C` (stereo not given), the inhibition was -3.38%.

For the compound `Nc1cc(-c2ccccc2)ccc1O`, the inhibition was -7.16%.

Consider `CCOC(=O)c1c(C)[nH]c(C=Nc2ccccc2)c1O`, for which the inhibition was -4.13%.

Regarding `O=C(COc1nnc2ccccn12)N1CCN(S(=O)(=O)c2ccccc2)CC1`, the inhibition is -5.13%.

Turning to `O=C(Nc1ccc2nc(-c3cccs3)[nH]c2c1)c1ccco1`, the inhibition was 0.13%.

In the case of `COC(=O)c1ccccc1NC(=O)CC(NCc1ccccc1)C(=O)O` (stereo not given), the inhibition was -2.11%.

Turning to `CCOC(=O)c1oc2ccccc2c1CSc1nnnn1-c1ccc(OC)cc1`, the inhibition was -4.8%.

Regarding `CC1(C)CC(=O)C2=C(C1)OC(=O)C2(NC(=O)c1cccs1)C(F)(F)F` (stereo not given), the inhibition is -4.05%.

Turning to `CCc1ccc(CNCc2cccnc2)cc1`, the inhibition is -1.82%.

`CCOC(=O)C1CCN(C(=O)C2CCN(S(=O)(=O)c3cc(Cl)ccc3Cl)CC2)CC1`: the inhibition is -5.07%.

With `Cc1cnc(-c2nnc(N(C)C(=O)C3CCOC3)s2)cn1` (stereo not given), the inhibition is -1.45%.

Consider `CN1/C(=C\C(=O)C(F)F)C(C)(C)c2ccccc21`, for which the inhibition is -0.53%.

As to `Nc1cc(CN2C(=O)c3ccccc3C2=O)cc(Cl)c1O`, the inhibition was -5.41%.

Take `COCc1nnc(NC(=O)CCCOc2ccccc2)s1`: the inhibition is -6.53%.

Regarding `CCCN(CCC)S(=O)(=O)c1ccc(NS(C)(=O)=O)cc1`, the inhibition is -1.18%.

On to `Cc1nnc2n(-c3ccccc3)c(=O)c3c4c(sc3n12)CCCC4`, for which the inhibition was -7.47%.

Regarding `COC(=O)c1ccccc1NC(=O)C1CC(=O)N(c2ccc(F)cc2)C1` (stereo not given), the inhibition was -6.4%.

For the compound `O=C(CCc1ccccc1)Nc1ccncc1`, the inhibition was 0.65%.

As for `CN(CC(=O)Nc1nccs1)S(=O)(=O)c1ccc(F)cc1`, the inhibition was 0.78%.

On to `COc1cccc(-c2nc(CSCC(=O)N3CCc4ccccc43)c(C)o2)c1`, for which the inhibition is 2.63%.

In the case of `CCCC(=O)Nc1nnc(CC(=O)OCC)s1`, the inhibition was -2.21%.

In the case of `COc1ccc(N2CCN(C(c3cccs3)C(C)NC(=O)c3ccco3)CC2)cc1` (stereo not given), the inhibition was -4.53%.

Regarding `O=C(CSc1ncccn1)NCc1ccccc1`, the inhibition is 4.4%.

As to `Cc1ccc(-c2[nH]nc3c2C(c2ccc(OC(=O)N4CCOCC4)cc2)C(C#N)=C(N)O3)cc1` (stereo not given), the inhibition was -5.26%.

`O=C(Nc1ccccc1)N(O)c1ccc(Cl)cc1`: the inhibition was -2.11%.

In the case of `CCCCCC(=O)N1CC2(CC)CN(C(=O)CCCCC)CC(CC)(C1)C2=O`, the inhibition was 0.51%.

Take `Cc1cc(NC(=O)C23CCC(C)(c4nc5cc(Cl)c(Cl)cc5nc42)C3(C)C)no1` (stereo not given): the inhibition was -3.42%.

As for `CCOC(=O)CSc1nnc(Cn2nnc(-c3ccccc3)n2)n1CC`, the inhibition was -7.2%.

With `O=C(COC(=O)c1ccc(Br)o1)Nc1ccc(S(=O)(=O)N2CCCC2)cc1`, the inhibition is -6.35%.

For `Cc1cccc(-n2c(O)c(C=Nc3ccccc3N)c(=O)[nH]c2=O)c1`, the inhibition is -5.19%.

For the compound `Cn1c(-c2ccccc2)cc(=O)c2ccccc21`, the inhibition was -1.43%.

Take `COc1cc(S(=O)(=O)NC2CCCCC2)ccc1Cl`: the inhibition was -3.95%.

With `c1ccc(Cn2nnnc2CN2CCN(c3ncccn3)CC2)cc1`, the inhibition is -3.47%.

As to `CS(=O)(=O)N(CC(=O)O)c1cccc(Cl)c1`, the inhibition was 2.11%.

Consider `O=S1(=O)CC(N2CCOCC2)c2ccccc21` (stereo not given), for which the inhibition is 0.27%.

As to `C=CCn1cc(C(=O)NCCOC)c(=O)c2cc(S(=O)(=O)N(CC)CC)ccc21`, the inhibition is -5.13%.

On to `Cc1ccc(C(=O)OCC(=O)c2ccc(Cl)s2)s1`, for which the inhibition is -0.93%.

For `CCOC(=O)/N=C(/NC(=O)Nc1ccc(C(=O)OCC)cc1)OC`, the inhibition was -5.54%.

The nature of another experiment: growth suppression of yeast trafficking mutant, preliminary HTS, modulators of trafficking downstream of Golgi apparatus project, 1536-format plate, OD 615 nm (AID 637; in the data active = inhibition above about 30%). Conditions: yeast transport mutant growth, absorbance 615 nm, 18 h; hits give high values.
For the compound `O=C1c2ccccc2C(=O)N1Cc1nc2ccccc2c(=O)n1CCN1CCOCC1`, the inhibition is -4%.

As to `Nc1c(C(=O)NCCc2ccccc2)nnn1Cc1ccccc1`, the inhibition is -1.45%.

As for `CC1/C(=N/O)C(CN(C)C)C2CC1C2(C)C` (stereo not given), the inhibition was -3.49%.

Regarding `Nc1cc(-c2ccccc2)ccc1O`, the inhibition was 8.33%.

With `CCOC(=O)c1c(C)[nH]c(C=Nc2ccccc2)c1O`, the inhibition was 11.4%.

For the compound `O=C(COc1nnc2ccccn12)N1CCN(S(=O)(=O)c2ccccc2)CC1`, the inhibition was -5.09%.

Consider `O=C(Nc1ccc2nc(-c3cccs3)[nH]c2c1)c1ccco1`, for which the inhibition is 2.95%.

`COC(=O)c1ccccc1NC(=O)CC(NCc1ccccc1)C(=O)O` (stereo not given): the inhibition is -12.3%.

On to `CCOC(=O)c1oc2ccccc2c1CSc1nnnn1-c1ccc(OC)cc1`, for which the inhibition was 0.16%.

Turning to `CC1(C)CC(=O)C2=C(C1)OC(=O)C2(NC(=O)c1cccs1)C(F)(F)F` (stereo not given), the inhibition was 12.2%.

With `CCc1ccc(CNCc2cccnc2)cc1`, the inhibition is -2%.

Turning to `CCOC(=O)C1CCN(C(=O)C2CCN(S(=O)(=O)c3cc(Cl)ccc3Cl)CC2)CC1`, the inhibition was 0.48%.

Regarding `Cc1cnc(-c2nnc(N(C)C(=O)C3CCOC3)s2)cn1` (stereo not given), the inhibition was -10.9%.

On to `CN1/C(=C\C(=O)C(F)F)C(C)(C)c2ccccc21`, for which the inhibition was 1.77%.

Regarding `Nc1cc(CN2C(=O)c3ccccc3C2=O)cc(Cl)c1O`, the inhibition is -1.64%.

For `COCc1nnc(NC(=O)CCCOc2ccccc2)s1`, the inhibition was -3.97%.

Take `CCCN(CCC)S(=O)(=O)c1ccc(NS(C)(=O)=O)cc1`: the inhibition is -5.83%.

Consider `Cc1nnc2n(-c3ccccc3)c(=O)c3c4c(sc3n12)CCCC4`, for which the inhibition is 0.33%.

On to `COC(=O)c1ccccc1NC(=O)C1CC(=O)N(c2ccc(F)cc2)C1` (stereo not given), for which the inhibition is 2.13%.

Take `O=C(CCc1ccccc1)Nc1ccncc1`: the inhibition is -5.33%.

With `CN(CC(=O)Nc1nccs1)S(=O)(=O)c1ccc(F)cc1`, the inhibition is -4.75%.

For `COc1cccc(-c2nc(CSCC(=O)N3CCc4ccccc43)c(C)o2)c1`, the inhibition was -8.67%.

As to `CCCC(=O)Nc1nnc(CC(=O)OCC)s1`, the inhibition is -7.14%.

Take `COc1ccc(N2CCN(C(c3cccs3)C(C)NC(=O)c3ccco3)CC2)cc1` (stereo not given): the inhibition is -0.16%.

In the case of `O=C(CSc1ncccn1)NCc1ccccc1`, the inhibition is -8.71%.

Regarding `Cc1ccc(-c2[nH]nc3c2C(c2ccc(OC(=O)N4CCOCC4)cc2)C(C#N)=C(N)O3)cc1` (stereo not given), the inhibition was -11.4%.

Turning to `O=C(Nc1ccccc1)N(O)c1ccc(Cl)cc1`, the inhibition was -4.5%.

Take `CCCCCC(=O)N1CC2(CC)CN(C(=O)CCCCC)CC(CC)(C1)C2=O`: the inhibition is -7.33%.

For the compound `Cc1cc(NC(=O)C23CCC(C)(c4nc5cc(Cl)c(Cl)cc5nc42)C3(C)C)no1` (stereo not given), the inhibition was 6.29%.

As for `CCOC(=O)CSc1nnc(Cn2nnc(-c3ccccc3)n2)n1CC`, the inhibition was -3.17%.

As to `O=C(COC(=O)c1ccc(Br)o1)Nc1ccc(S(=O)(=O)N2CCCC2)cc1`, the inhibition is -1%.

As for `Cc1cccc(-n2c(O)c(C=Nc3ccccc3N)c(=O)[nH]c2=O)c1`, the inhibition was -0.16%.

Regarding `Cn1c(-c2ccccc2)cc(=O)c2ccccc21`, the inhibition is -2.13%.

For the compound `COc1cc(S(=O)(=O)NC2CCCCC2)ccc1Cl`, the inhibition was -2.7%.

As to `c1ccc(Cn2nnnc2CN2CCN(c3ncccn3)CC2)cc1`, the inhibition is 0.98%.

On to `CS(=O)(=O)N(CC(=O)O)c1cccc(Cl)c1`, for which the inhibition is 2.95%.

Take `O=S1(=O)CC(N2CCOCC2)c2ccccc21` (stereo not given): the inhibition is -9.52%.

Take `C=CCn1cc(C(=O)NCCOC)c(=O)c2cc(S(=O)(=O)N(CC)CC)ccc21`: the inhibition was -2.73%.

Consider `Cc1ccc(C(=O)OCC(=O)c2ccc(Cl)s2)s1`, for which the inhibition is -10.3%.

Regarding `CCOC(=O)/N=C(/NC(=O)Nc1ccc(C(=O)OCC)cc1)OC`, the inhibition was 5.4%.
